High-throughput results from PubChem BioAssay.
In the library only some 19% were active in any assay of this set; here they are far more common.
HT1080NT lethal – qHTS for induction of synthetic lethality in tumor cells producing 2HG: qHTS for the HT-1080-NT fibrosarcoma cell line; hit rate 1.6% among 360,000; Potency, µM (top dose mostly 46.1 µM), for inactives: top-dose activity, negative = less viability, actives largely listed as cytotoxic; HT-1080-NT fibrosarcoma viability, CellTiter-Glo ATP luminescence, 48 h;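 also: NT is the 2HG producing partner of a matched IDH1 knockdown line; potency is read from the fitted curve at half-maximal effect; 0% = DMSO-treated cells and -100% = media-only wells without cells; nearly all actives have a fitted effect of over 55% in size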
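Luminescent CellTiter-Glo readout after 48 hours of compound exposure at 37 degrees C defined viability of HT-1080-NT cells. Activity was normalized to DMSO wells and cell-free media wells; concentration-response curves were fitted and assigned curve classes.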
ELG1 DNA repair – qHTS screen for small molecules that inhibit ELG1-dependent DNA repair in human embryonic kidney (HEK293T) cells expressing luciferase-tagged ELG1; AID 504467, 2011; HEK293T ELG1-luciferase reporter, luminescence, 16 h; DNA damage induced by 5-fluorouridine; Potency, µM (titrated, usually from 46.1 µM), inactives show at the top dose activity change, negative = inhibition, hits mostly inhibitors; hit rate 2.3% among 330,000; also: potency is read from the fitted curve at half-maximal effect; nearly all actives have a fitted effect of over 55% in size
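In this reporter screen, reduction of luminescence relative to DMSO vehicle indicated activity. Compounds and 5-fluorouridine were added together to 2,000 cells per well, incubated for 16 hr at 37 °C, then developed with ONE-Glo.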
IL1B secr inh – qHTS for Inhibitors of Inflammasome Signaling: IL-1-beta AlphaLISA Primary Screen; THP-1 LPS/ATP IL-1B secretion, AlphaLISA, 16 h; active compounds read low; activity change, % at 57.5 µM; hit rate 4.7% among 360,000; AID 743279, 2014; in the data active = activity change below about -50%; inconclusive = mostly about -30% to -49%
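THP-1 cells pretreated 1 hr with compounds (up to 57.5 uM final), then stimulated with LPS (250 ng/mL final) plus ATP (1.25 mM final); secreted IL-1B measured by AlphaLISA after 16 hr, decreased signal indicating inhibition.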
HT1080 IDH1KD tx – qHTS for induction of synthetic lethality in tumor cells producing 2HG: qHTS for the HT-1080-IDH1KD cell line | HT-1080 IDH1 knockdown viability, ATP luminescence, 48 h | Potency, µM (highest dose often 46.1 µM), without a hit: at the highest dose activity, negative = toxicity, hits mostly cytotoxic | AID 686971, 2013 | hit rate 2% among 360,000;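 also: potency is read from the fitted curve at half-maximal effect; 0% = DMSO wells and -100% = cell-free medium wells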
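Knockdown cells (IDH1KD HT-1080) received compounds 2 h after plating at 750 cells/well and were kept 48 h at 37 °C in 5% FBS RPMI. A CellTiter-Glo luminescence read gave % activity for curve fitting.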
DT40 TDP1 no CPT – qHTS for Inhibitors of human tyrosyl-DNA phosphodiesterase 1 (TDP1): qHTS in cells in absence of CPT. DT40 Tdp1-/- hTDP1 cells, no CPT, ATP luminescence, 48 h. Potency, µM (series often up to 46.2 µM), without a hit: at the top dose activity change, negative = growth inhibition, most hits filed as inhibitors. hit rate 15% among 420,000. AID 686978, 2013; also: potency is read from the fitted curve at half-maximal effect; nearly all actives have a fitted effect of over 55% in size
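Stably hTDP1-transfected Tdp1-null chicken DT40 cells were treated with library compounds minus camptothecin and grown for at least 48 hr at 37 °C, after which cellular ATP was quantified by luminescence.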
DT40 TDP1 CPT – qHTS for Inhibitors of human tyrosyl-DNA phosphodiesterase 1 (TDP1): qHTS in cells in presence of CPT | chicken DT40 Tdp1-/-;hTDP1 cells + 20 nM CPT, ATP luminescence, 48 h | Potency, µM (series often up to 46.2 µM), without a hit: at the top dose activity change, negative = growth inhibition, hits mostly inhibitors | hit rate 12% among 420,000; also: potency is read from the fitted curve at half-maximal effect; nearly all actives have a fitted effect of over 55% in size
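Chicken DT40 Tdp1-/- cells stably complemented with human TDP1 were seeded at 400 cells/well in medium containing 20 nM camptothecin, exposed to pin-transferred compounds, and grown at 37 °C for at least 48 hr. Viability was read as ATP luminescence.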
* hit, by the source's call; ? = inconclusive; nt = not tested or not shown; [ ] = another dose, or the depositor's remark. Unless noted, calls follow the shape of the dose curve; as a rule, active = well fitted curve in the direction sought with a large enough effect; inconclusive = small, poorly fitted or top-dose-only effect, or another doubt; inactive = no such curve, though single readings can be large; an effect the other way counts as inactive or inconclusive. Unless noted, % is scaled to controls: 0 for no effect and ±100 for the full control effect.

SMILES	HT1080NT lethal	ELG1 DNA repair	IL1B secr inh	HT1080 IDH1KD tx	DT40 TDP1 no CPT	DT40 TDP1 CPT
O=C(N/N=C/c1sc(N2CCOCC2)nc1-c1ccccc1)c1ccccc1F	-3.7%	?	29.2	-0.4%	?	?
CCc1noc2c1/C(=N\O)CC(c1ccccc1)C2 (stereo unspecified)	-1.9%	-4.0%	-12.2	-3.2%	16.4µM*	?
O=C(COC(=O)COc1ccc(Br)cc1)NCc1ccccc1	0.7%[9.24 µM]	?	17.2	11.5%	1.2%	4.8%
CCc1ccc(/C=C2\SC(N3CCCC3)=NC2=O)cc1	-0.6%	-14.1%	-60.4*	-6.4%	?	0.5%
Cc1cc(NC(=O)COC(=O)C2CC(=O)N(c3ccccc3Cl)C2)no1 (stereo unspecified)	-2.3%	24.5%	-2.6	-2.5%	-18.7%	7.7%
CCC(C)c1ccccc1NC(=O)C(C)OC(=O)c1ccco1 (stereo unspecified)	1.9%	6.9%	12.0	-2.0%	-0.5%	14.0%
CCN(CC)c1ccc(C=Nc2ccc(OC)c(S(=O)(=O)N3CCOCC3)c2)c(O)c1	2.1%	0.4%	10.1	6.9%	-5.4%	-7.9%
COc1ccc(Nc2c3c(nc4nncn24)CCC3)cc1Cl	nt	nt	nt	nt	20.6µM*	18.4µM*
CCOC(=O)C1CCN(S(=O)(=O)c2ccc(CC)cc2)CC1	-3.5%	-1.5%	21.4	4.6%	?	20.6µM*
OCC1(CCc2ccccc2)CCN(C/C=C/c2ccccc2)CC1	-5.2%	-6.0%	-4.3	-2.1%	-23.0%	-29.7%
CCOc1ccc(C(=O)NC(=S)Nc2ccccc2N2CCC(C)CC2)cc1[N+](=O)[O-]	9.8%	8.4%	-3.7	7.3%	16.4µM*	?
CCOc1ccc(-c2cc(C(=O)Nc3ccc(NC(C)=O)cc3)no2)cc1	nt	nt	nt	nt	-3.6%	1.3%
Nc1oc2ccccc2c(=O)c1-c1ccc2c(c1)OCO2	-2.5%	?	20.6	-0.4%	?	18.4µM*
CCCN1CCCc2cc(CN(CCCN3CCOCC3)C(=O)Nc3ccc(Cl)c(Cl)c3)ccc21	nt	nt	nt	nt	7.31µM*	25.9µM*
Cc1ccccc1C(=O)N=c1sccn1C	-0.8%	?	-0.3	-4.2%	3.26µM*	-1.4%
CCc1nn2c(-c3ccccc3OC)ccnc2c1-c1ccc(F)cc1	nt	nt	nt	nt	?	23.1µM*
CCCCCCCCCCCCCCCCC(C(=O)O)C(O)(CC(=O)O)C(=O)O (stereo unspecified)	nt	nt	nt	nt	-9.4%	17.2%
O=c1[nH]nnc2c1ncn2C1OC(CO)C(O)C1O (stereo unspecified)	-17.3%	nt	6.6	?	?	?
CCCCc1ccc(NC(=O)CSc2nc(=O)n(CCCN3CCOCC3)c3c2CCC3)cc1	?	-19.6%	-83.2*	?	?	?
Cc1ccc2nc(COc3ccc(Cl)cc3)cc(=O)n2c1	1.8%	?	-0.7	1.2%	-26.5%	-13.8%
